Test results reported in the supplement of paper PMC10849652.
Targets with a hit are over-represented here; the source holds about 7,900 in all. About 0.6% of all pairs of compound and target were hits. Unmarked numbers belong to inactive results.

How the values were obtained:
Assay in all cases: log2 fold change, soluble protein after heating vs DMSO (PISA); higher = thermal stabilisation; K562 cells, 10 uM, 30 min; active = over 0.2 and 3.5 SD of the protein, either way, in both replicates (recomputed)
[1] = compound: CC1=C(C=C(C=C1)NC(=O)C2=CC(=CC=C2)C(C)(C)C#N)NC3=CC4=C(C=C3)N=CN(C4=O)C
Method in brief: (§1)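 For each measurement, 10 μM compound was applied for 30 min to K562 cells at 2×10^6 cells/mL. Aliquots were heated for 3 min across 48°C-58°C, pooled, and extracted in PBS with 0.5% NP-40 at 4°C; the supernatant after 21,000xg for 90 min was soluble protein. This was quantified by TMTpro 16plex LC-MS/MS with channel sums equalised, and thermal stability was reported relative to control samples from duplicates, on a log2 fold-change scale.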

[2] = compound: CC1=C(C=C(C=C1)NC(=O)C2=CC(=CC=C2)N(C)C)NC(=O)C3=CC=C(C=C3)O
Method in brief: as §1

[3] = compound: CC1=CC=C(C=C1)SC2=C3C=C(SC3=CN=C2)C(=O)N
Method in brief: as §1

[4] = compound: CC1=NC(=CC=C1)C2=C(N=C(N2)C(C)(C)C)C3=CC4=NC=CN=C4C=C3
Method in brief: as §1

Nexturastat A = compound: CCCCN(Cc1ccc(C(=O)NO)cc1)C(=O)Nc1ccccc1 [Nexturastat A]
Method in brief: as §1

vemurafenib = compound: CCCS(=O)(=O)Nc1ccc(F)c(C(=O)c2c[nH]c3ncc(-c4ccc(Cl)cc4)cc23)c1F [vemurafenib]
Method in brief: as §1

[5] = compound: CCCS(=O)(=O)Nc1ccc(F)c(C(=O)c2c[nH]c3ncc(Cl)cc23)c1F
Method in brief: as §1

[6] = compound: CCCc1cc(C)[nH]c(=O)c1CNC(=O)c1cc(-c2ccnc(N3CCN(C)CC3)c2)cc2c1cnn2C(C)C
Method in brief: as §1

givinostat = compound: CCN(CC)Cc1ccc2cc(COC(=O)Nc3ccc(C(=O)NO)cc3)ccc2c1 [givinostat]
Method in brief: as §1

barasertib = compound: CCN(CCCOc1ccc2c(Nc3cc(CC(=O)Nc4cccc(F)c4)[nH]n3)ncnc2c1)CCOP(=O)(O)O [barasertib]
Method in brief: as §1

Sequence of UniProt Q9BV86 (Q9BV86 whole entry, looked up): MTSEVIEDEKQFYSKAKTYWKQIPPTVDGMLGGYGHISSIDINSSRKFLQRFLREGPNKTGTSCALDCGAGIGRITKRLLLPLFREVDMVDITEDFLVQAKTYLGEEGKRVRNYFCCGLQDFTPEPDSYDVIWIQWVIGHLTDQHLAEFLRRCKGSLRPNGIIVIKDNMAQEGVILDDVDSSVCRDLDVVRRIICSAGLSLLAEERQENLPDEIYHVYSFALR
Sequence of UniProt Q13153 (Q13153 whole entry, looked up): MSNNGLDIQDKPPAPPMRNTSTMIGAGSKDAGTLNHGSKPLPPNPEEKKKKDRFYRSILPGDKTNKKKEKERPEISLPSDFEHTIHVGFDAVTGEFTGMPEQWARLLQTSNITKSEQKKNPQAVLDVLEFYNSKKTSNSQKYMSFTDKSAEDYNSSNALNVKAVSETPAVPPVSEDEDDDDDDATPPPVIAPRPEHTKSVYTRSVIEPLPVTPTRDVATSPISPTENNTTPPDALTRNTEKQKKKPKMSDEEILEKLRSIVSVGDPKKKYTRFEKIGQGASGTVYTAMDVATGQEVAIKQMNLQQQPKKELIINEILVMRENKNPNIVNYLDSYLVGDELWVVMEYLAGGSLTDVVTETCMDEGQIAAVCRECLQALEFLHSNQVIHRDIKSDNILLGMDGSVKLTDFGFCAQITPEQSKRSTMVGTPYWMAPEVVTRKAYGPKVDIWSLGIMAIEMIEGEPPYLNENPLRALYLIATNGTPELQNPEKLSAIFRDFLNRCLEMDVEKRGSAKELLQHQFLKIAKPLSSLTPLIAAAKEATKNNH
Sequence of UniProt P49321 (P49321 whole entry, looked up): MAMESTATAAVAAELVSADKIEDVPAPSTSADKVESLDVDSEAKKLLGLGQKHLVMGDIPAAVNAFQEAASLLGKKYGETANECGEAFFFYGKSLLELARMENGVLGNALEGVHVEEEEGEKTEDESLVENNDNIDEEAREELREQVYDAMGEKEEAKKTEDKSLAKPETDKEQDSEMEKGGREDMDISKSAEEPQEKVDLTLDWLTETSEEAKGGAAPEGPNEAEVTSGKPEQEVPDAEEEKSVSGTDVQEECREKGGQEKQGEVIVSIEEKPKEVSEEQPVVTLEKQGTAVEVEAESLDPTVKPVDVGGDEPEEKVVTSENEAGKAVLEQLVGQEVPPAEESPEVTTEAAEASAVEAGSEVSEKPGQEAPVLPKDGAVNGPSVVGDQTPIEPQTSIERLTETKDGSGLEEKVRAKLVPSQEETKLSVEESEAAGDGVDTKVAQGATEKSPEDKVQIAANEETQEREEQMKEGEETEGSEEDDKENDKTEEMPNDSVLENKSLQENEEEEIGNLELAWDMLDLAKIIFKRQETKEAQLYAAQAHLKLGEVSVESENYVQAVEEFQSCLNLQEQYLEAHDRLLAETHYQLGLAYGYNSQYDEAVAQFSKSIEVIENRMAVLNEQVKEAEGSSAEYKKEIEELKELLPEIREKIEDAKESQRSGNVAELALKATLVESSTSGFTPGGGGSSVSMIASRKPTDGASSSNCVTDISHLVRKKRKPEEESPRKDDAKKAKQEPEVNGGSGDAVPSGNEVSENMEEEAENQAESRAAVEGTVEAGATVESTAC
Sequence of UniProt Q8N6M0 (Q8N6M0 whole entry, looked up): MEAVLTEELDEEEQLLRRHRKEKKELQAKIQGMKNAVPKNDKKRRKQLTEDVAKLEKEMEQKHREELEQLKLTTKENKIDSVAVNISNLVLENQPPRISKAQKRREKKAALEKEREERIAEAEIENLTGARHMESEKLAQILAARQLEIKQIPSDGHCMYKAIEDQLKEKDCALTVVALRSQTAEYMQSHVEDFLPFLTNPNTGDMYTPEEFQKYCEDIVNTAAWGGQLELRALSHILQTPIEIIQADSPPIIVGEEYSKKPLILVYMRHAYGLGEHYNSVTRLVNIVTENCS
Sequence of UniProt P46934 (P46934 whole entry, looked up): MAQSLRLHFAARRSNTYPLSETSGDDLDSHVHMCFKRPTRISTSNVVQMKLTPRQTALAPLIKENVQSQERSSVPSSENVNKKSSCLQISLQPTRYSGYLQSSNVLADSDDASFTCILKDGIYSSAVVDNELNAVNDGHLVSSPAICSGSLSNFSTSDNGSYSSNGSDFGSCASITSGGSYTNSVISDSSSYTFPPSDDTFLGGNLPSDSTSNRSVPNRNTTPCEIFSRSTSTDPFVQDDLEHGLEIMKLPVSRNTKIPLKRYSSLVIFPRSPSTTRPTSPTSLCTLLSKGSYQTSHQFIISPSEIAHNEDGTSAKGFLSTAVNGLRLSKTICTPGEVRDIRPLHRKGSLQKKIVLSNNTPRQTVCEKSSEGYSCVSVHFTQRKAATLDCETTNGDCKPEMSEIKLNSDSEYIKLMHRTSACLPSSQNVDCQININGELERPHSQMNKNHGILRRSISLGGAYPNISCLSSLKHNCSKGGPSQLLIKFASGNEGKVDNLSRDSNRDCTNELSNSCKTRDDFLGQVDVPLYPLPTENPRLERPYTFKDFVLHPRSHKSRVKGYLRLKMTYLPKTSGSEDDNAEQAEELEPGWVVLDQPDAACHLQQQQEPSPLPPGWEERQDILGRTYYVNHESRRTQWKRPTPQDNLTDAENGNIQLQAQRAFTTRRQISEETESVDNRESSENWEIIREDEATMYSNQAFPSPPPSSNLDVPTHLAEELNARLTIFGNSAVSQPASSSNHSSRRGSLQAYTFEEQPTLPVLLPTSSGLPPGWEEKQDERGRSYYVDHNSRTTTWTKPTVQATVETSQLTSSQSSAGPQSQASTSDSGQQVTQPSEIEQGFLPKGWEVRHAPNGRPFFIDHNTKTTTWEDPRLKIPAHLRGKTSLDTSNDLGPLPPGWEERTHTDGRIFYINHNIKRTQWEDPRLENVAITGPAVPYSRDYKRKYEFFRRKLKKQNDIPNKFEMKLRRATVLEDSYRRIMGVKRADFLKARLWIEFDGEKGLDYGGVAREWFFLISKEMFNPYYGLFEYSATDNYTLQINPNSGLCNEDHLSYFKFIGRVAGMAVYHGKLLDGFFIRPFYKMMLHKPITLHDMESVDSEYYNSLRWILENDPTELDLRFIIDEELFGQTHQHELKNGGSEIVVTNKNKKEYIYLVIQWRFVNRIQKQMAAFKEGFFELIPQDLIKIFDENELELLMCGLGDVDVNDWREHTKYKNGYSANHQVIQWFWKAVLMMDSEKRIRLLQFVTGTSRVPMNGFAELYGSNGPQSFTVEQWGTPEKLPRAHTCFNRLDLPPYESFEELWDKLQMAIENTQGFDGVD
Sequence of UniProt Q9BPX3 (Q9BPX3 whole entry, looked up): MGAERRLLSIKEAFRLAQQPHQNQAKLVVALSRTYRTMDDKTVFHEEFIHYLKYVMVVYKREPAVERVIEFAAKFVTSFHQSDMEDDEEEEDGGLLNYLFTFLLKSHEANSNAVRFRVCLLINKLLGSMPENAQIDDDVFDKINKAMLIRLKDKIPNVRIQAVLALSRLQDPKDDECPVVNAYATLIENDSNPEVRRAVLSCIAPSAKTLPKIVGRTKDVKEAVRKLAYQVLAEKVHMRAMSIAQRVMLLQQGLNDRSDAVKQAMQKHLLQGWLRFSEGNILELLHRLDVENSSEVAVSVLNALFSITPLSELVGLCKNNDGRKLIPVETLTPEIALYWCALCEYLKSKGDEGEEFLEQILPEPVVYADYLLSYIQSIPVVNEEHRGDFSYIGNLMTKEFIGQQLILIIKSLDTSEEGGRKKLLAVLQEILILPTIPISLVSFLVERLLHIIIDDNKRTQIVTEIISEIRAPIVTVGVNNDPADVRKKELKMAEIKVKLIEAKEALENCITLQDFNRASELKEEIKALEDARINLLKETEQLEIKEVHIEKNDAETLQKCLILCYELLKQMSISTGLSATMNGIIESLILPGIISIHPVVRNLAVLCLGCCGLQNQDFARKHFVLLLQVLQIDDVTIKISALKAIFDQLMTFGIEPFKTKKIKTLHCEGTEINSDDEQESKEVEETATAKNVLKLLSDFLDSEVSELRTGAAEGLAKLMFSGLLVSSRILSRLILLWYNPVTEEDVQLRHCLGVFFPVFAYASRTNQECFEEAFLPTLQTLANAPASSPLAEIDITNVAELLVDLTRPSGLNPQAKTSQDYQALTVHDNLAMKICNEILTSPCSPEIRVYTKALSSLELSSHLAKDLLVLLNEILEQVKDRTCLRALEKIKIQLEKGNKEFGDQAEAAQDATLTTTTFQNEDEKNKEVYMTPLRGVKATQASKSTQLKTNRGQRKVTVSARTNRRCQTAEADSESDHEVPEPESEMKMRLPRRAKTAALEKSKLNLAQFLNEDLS
Sequence of UniProt P15531 (P15531 whole entry, looked up): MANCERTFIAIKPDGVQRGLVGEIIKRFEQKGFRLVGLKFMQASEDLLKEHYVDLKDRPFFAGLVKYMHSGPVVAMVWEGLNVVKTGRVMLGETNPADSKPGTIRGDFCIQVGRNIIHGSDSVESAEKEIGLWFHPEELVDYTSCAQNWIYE
Sequence of UniProt Q9Y6R0 (Q9Y6R0 whole entry, looked up): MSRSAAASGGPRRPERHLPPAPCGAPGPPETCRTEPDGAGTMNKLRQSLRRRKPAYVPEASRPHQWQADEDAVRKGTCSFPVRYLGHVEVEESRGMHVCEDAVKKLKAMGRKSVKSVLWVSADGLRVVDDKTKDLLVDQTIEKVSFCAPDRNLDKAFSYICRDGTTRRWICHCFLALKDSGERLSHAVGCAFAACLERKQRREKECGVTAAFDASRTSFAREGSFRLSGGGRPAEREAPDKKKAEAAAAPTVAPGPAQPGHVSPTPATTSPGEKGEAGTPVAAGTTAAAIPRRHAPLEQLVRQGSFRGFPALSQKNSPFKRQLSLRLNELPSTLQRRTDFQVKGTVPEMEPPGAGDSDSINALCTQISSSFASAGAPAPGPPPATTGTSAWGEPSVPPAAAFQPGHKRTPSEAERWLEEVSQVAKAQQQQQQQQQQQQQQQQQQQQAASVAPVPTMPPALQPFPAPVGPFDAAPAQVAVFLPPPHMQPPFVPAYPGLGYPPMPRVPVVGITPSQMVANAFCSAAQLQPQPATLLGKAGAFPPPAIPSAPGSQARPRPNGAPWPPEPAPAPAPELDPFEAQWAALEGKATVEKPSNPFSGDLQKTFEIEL

| Target | log2 fold change [1] | log2 fold change [2] | log2 fold change [3] | log2 fold change [4] | log2 fold change (Nexturastat A) | log2 fold change (vemurafenib) | log2 fold change [5] | log2 fold change [6] | log2 fold change (givinostat) | log2 fold change (barasertib) |
| --- | --- | --- | --- | --- | --- | --- | --- | --- | --- | --- |
| MRPS35 (UniProt P82673) | -0.016 | -0.013 | -0.04 | -0.007 | 0.167 | -0.063 | -0.022 | 0.149 | 0.017 | -0.034 |
| OSTC (UniProt Q9NRP0) | 0.001 | 0.001 | 0.047 | 0.058 | -0.114 | -0.115 | 0.068 | -0.058 | 0.076 | 0.061 |
| MSH2 (UniProt P43246) | 0.038 | -0.067 | 0.017 | 0.066 | -0.018 | 0.069 | 0.08 | 0.019 | 0.083 | 0.057 |
| NCAPH (UniProt Q15003) | 0.02 | -0.091 | 0.013 | 0.012 | 0.09 | 0.068 | 0.065 | 0.067 | 0.238 | 0.042 |
| OTUD6B (UniProt Q8N6M0) | 0.045 | -0.002 | 0.124 | 0.007 | 0.044 | 0.035 | 0.14 | 0.084 | -0.02 | 0.096 |
| NPC1 (UniProt O15118) | -0.018 | 0.01 | 0.006 | 0.066 | -0.041 | 0.007 | -0.019 | -0.028 | -0.051 | 0.02 |
| MNAT1 (UniProt P51948) | 0.004 | -0.006 | 0.001 | 0.001 | 0.043 | -0.006 | 0.039 | -0.037 | 0.069 | -0.003 |
| NUDCD2 (UniProt Q8WVJ2) | -0.018 | -0.109 | 0.117 | 0.019 | 0.082 | -0.014 | 0.008 | -0.039 | 0.047 | 0.104 |
| NTMT1 (UniProt Q9BV86) | 0.05 | 0.037 | -0.003 | -0.034 | -0.042 | 0.062 | 0.012 | -0.073 | -0.066 | 0.019 |
| OXA1L (UniProt Q15070) | -0.013 | 0.01 | 0.02 | 0.01 | -0.021 | 0.022 | -0.013 | -0.049 | 0.003 | -0.012 |
| MRPS33 (UniProt Q9Y291) | 0.075 | -0.078 | -0.025 | -0.004 | 0.098 | 0.023 | 0.073 | -0.042 | 0.043 | -0.015 |
| NEDD4 isoform 4 (UniProt P46934) | -0.069 | -0.011 | -0.025 | 0.047 | -0.04 | 0.029 | 0.026 | 0.026 | 0.018 | 0.009 |
| PAK1 isoform 2 (UniProt Q13153) | 0.035 | -0.072 | 0.114 | 0.003 | -0.01 | 0.019 | -0.036 | -0.075 | -0.054 | -0.001 |
| OAT (UniProt P04181) | 0.087 | 0.014 | 0.02 | 0.042 | -0.01 | 0.011 | -0.023 | -0.011 | 0.045 | 0.061 |
| NEU1 (UniProt Q99519) | 0.031 | -0.048 | 0.029 | 0.118 | 0.068 | -0.002 | -0.008 | 0.057 | 0.036 | 0.059 |
| MRPL34 (UniProt Q9BQ48) | -0.022 | -0.01 | 0.019 | -0.052 | 0.259 | -0.062 | 0.051 | 0.066 | -0.021 | 0.022 |
| NSUN2 (UniProt Q08J23) | -0.042 | 0.013 | -0.021 | -0.009 | 0.037 | 0.016 | 0.061 | 0.019 | -0.204 | 0.037 |
| NDUFA9 (UniProt Q16795) | 0.023 | -0.036 | 0.019 | 0.04 | -0.095 | 0.009 | 0.039 | -0.044 | 0.041 | 0.026 |
| OSBP (UniProt P22059) | 0.098 | -0.011 | -0.028 | 0.022 | -0.073 | 0.015 | 0.027 | -0.003 | -0.052 | -0.001 |
| MND1 (UniProt Q9BWT6) | 0.034 | 0.021 | 0 | 0.025 | -0.043 | -0.016 | -0.024 | -0.091 | 0.048 | -0.032 |
| NCAPG (UniProt Q9BPX3) | 0.086 | -0.074 | 0.027 | 0.038 | 0.011 | 0.056 | 0.091 | 0.064 | 0.081 | 0.064 |
| MTMR14 (UniProt Q8NCE2) | -0.009 | -0.048 | -0.004 | 0.02 | 0.028 | -0.02 | 0.071 | -0.016 | 0.061 | 0.019 |
| NME1 isoform 2 (UniProt P15531) | -0.054 | 0.047 | 0.029 | -0.006 | -0.067 | -0.003 | -0.045 | -0.092 | -0.07 | -0.108 |
| MYL12B (UniProt O14950) | 0.005 | -0.015 | 0.014 | 0.007 | -0.005 | 0.039 | 0.054 | 0.136 | -0.023 | 0.014 |
| MRPS5 (UniProt P82675) | 0.08 | -0.086 | -0.005 | 0.004 | 0.159 | -0.048 | 0.062 | 0.016 | 0.013 | 0.023 |
| NDUFAF6 (UniProt Q330K2) | 0.055 | 0.068 | 0.169 | 0.024 | -0.052 | -0.055 | 0.035 | -0.088 | -0.063 | -0.01 |
| NUMBL (UniProt Q9Y6R0) | 0.011 | -0.045 | -0.018 | -0.081 | 0.121 | -0.144 | -0.005 | 0.249 | 0 | 0.069 |
| OXSM (UniProt Q9NWU1) | -0.023 | -0.057 | 0.023 | 0.003 | -0.061 | 0.01 | 0.045 | -0.03 | -0.234 (active) | -0.034 |
| MTOR (UniProt P42345) | -0.033 | -0.05 | 0.02 | -0.006 | 0.009 | 0.024 | 0.071 | 0.008 | 0.038 | 0.059 |
| NASP (UniProt P49321) | 0.012 | -0.033 | 0 | 0.009 | -0.058 | 0.037 | 0.038 | -0.006 | 0.001 | 0.027 |
